# PubChem BioAssay (NCATS)
# Inconclusive results are not listed. Calls of active or inactive are those of the source. The call rests on the fitted dose curve; in most records, active means well fitted curve in the direction sought with a large enough effect in the signal ratio; inconclusive means small, poorly fitted or top-dose-only effect, or a change in a side signal; inactive means no such curve, though single readings can be large or run the other way; the % refers to the signal ratio.
# Molecular target: Tumor necrosis factor (Homo sapiens) (UniProt P01375)
# Sequence (P01375 whole entry, looked up): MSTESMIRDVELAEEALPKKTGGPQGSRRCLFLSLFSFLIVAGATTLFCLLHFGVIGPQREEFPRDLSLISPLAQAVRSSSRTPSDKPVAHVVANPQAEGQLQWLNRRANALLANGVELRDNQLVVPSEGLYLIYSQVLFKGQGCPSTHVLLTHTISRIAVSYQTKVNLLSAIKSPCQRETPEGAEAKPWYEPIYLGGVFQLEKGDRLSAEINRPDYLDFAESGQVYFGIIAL
# Assay: qHTS assay to identify small molecules that stimulate Tumor Necrosis Factor-alpha (TNF-alpha) secretion (AID 651757)
# Conditions: Human cells, HTRF 665/615 ratio; series mostly up to 92.2 µM
# Text: National Center for Advancing Translational Sciences [NCATS]
# NIH Chemical Genomics Center [NCGC]
# National Institutes of Environmental Health Sciences [NIEHS]
# National Toxicology Program [NTP]
# Tumor Necrosis Factor-alpha (TNF-alpha), a secreted cytokine, plays an important role in inflammatory diseases and immune disorders. TNF-alpha, a 17 kDa cytokine, is mainly secreted by activated macrophages and monocytes in response to several inflammatory and immunological stimuli. To study the effect of environmental chemicals on TNF-alpha secretion, a homogeneous TNF-alpha assay was developed using Time Resolved fluorescence (HTRF) technology based on Time Resolved Fluorescent Resonance Energy Transfer (TR-FRET) (Leister et al., Current Chemical Genomics, 5:21-29, 2011). This assay allows measuring TNF-alpha secreted from the cells in a 1536-well plate format.
# THP-1 cells were dispensed at 3000 cells/5ul/well in 1536-well white solid plates. After addition of 23 nl of compound, positive controls and DMSO only, the assay plates were incubated at 37 C for 17 hrs, followed by addition of 5 uLof mixture of cryptate labeled and XL665 labeled anti-TNF-alpha antibodies. After the assay plates were incubated at room temperature for 3 hr, the plates were measured by an EnVision plate reader.
row,Structure (SMILES),outcome
1,COP(=S)(OC)Oc1ccc(SC)c(C)c1,inactive
2,Oc1ccc(Cl)cc1,inactive
3,C[C@]12CCC(=O)C=C1CC[C@@H]1[C@@H]2CC[C@@]2(C)[C@H]1CC[C@]2(C)O,inactive
4,Clc1ccc(C(c2ccc(Cl)cc2)C(Cl)(Cl)Cl)cc1,inactive
5,C[C@]12CCC(=O)C=C1CC[C@@H]1[C@@H]2CC[C@]2(C)C(=O)CC[C@@H]12,inactive
6,C[C@]1(O)CC[C@H]2[C@@H]3CCC4=CC(=O)CC[C@]4(C)[C@@]3(F)[C@@H](O)C[C@@]21C,inactive
7,CC(C)c1cccc(C(C)C)c1O,inactive
8,CC(C)NC(C)C,inactive
9,CCC(C)(C)c1ccc(O)cc1,inactive
10,NCCc1ccc(O)cc1,inactive
11,Nc1ccccc1,inactive
12,O=P1(N(CCCl)CCCl)NCCCO1 (configuration not stated),inactive
13,CCCC(C)(COC(N)=O)COC(N)=O,inactive
14,Nc1ccccc1C(=O)O,inactive
15,CCOC(=O)CC(SP(=S)(OC)OC)C(=O)OCC (configuration not stated),inactive
16,COC(=O)C(c1ccccc1)C1CCCCN1 (configuration not stated),inactive
17,COc1cc(OC)c(OC)cc1C=O,inactive
